Results filed as inconclusive are left out. Entries that show only a call come without a potency. Active and inactive are the calls of the source. Calls follow the shape of the full dose curve.

The target of the assay is Beta-2 adrenergic receptor (Homo sapiens) (UniProt P07550). As to the kind of experiment: Adrenergic beta2 receptor (ADRB2) small molecule antagonists, cell-based qHTS assay (AID 1963592). Also: nearly all actives have a fitted effect of over 50% in size. To be noted: CHO-ADRB2 cells, isoproterenol-stimulated cAMP HTRF ratio, 0.5 h; series mostly up to 92.4 µM; activity change, negative = inhibition: at the top concentration. From the text: U.S. Tox21 Program National Center for Advancing Translational Sciences [NCATS] Division of Preclinical Innovation [DPI] U.S. Environmental Protection Agency [EPA] National Institutes of Environmental Health Sciences [NIEHS] National Toxicology Program [NTP] U.S. Food and Drug Administration [FDA] Tox21 Assay Overview: Beta adrenergic receptors (Beta-ARs) belong to the G-protein coupled receptor (GPCR) superfamily, includes three subtypes - beta1, beta2, and beta3. Beta1-AR is the predominant receptor subtype expressed in the heart, and beta2-AR is expressed in the kidney, lung, blood vessel and in the heart, and beta3 is found in the adipocytes. Beta1 and 2 ARs couple to Gs protein and elevate cyclic adenosine mono phosphate (cAMP), which activates protein kinase A and leads to the downstream signaling responsible for the physiological actions. Beta-AR agonists or antagonists are the most prescribed therapeutic agents for heart failure and asthma, and these were one of the first target receptors for the rational drug design. Tox21 10K compound library was screened using the cAMP-Gs dynamic assay (Cisbio Bioassays, Shelton, CT) to identify agonists/antagonists of the Gs-coupled human adrenergic, beta2 receptor (ADRB2) in the CHO-ADRB2 cell line (Codex BioSolutions, Inc. Gaithersburg, MD), which stably over-expresses ADRB2. The principle of cAMP-Gs dynamic assay is based on HTRF technology, which facilitates the fluorescence resonance energy transfer (FRET) between donor Europium cryptate and acceptor d2-labeled cAMP. The cAMP generated within cells competes with the red acceptor, d2-labled cAMP, for binding to the monoclonal anti-cAMP-cryptate (Europium donor). An increase in intracellular cAMP leads to the disruption of FRET signal, and the signal is inversely proportional to the cAMP concentration. Propranolol HCl (Sigma-Aldrich, St. Louis, MO) was used as a positive control in the screening.
Chain of Beta-2 adrenergic receptor (Homo sapiens) (P07550 whole entry, looked up): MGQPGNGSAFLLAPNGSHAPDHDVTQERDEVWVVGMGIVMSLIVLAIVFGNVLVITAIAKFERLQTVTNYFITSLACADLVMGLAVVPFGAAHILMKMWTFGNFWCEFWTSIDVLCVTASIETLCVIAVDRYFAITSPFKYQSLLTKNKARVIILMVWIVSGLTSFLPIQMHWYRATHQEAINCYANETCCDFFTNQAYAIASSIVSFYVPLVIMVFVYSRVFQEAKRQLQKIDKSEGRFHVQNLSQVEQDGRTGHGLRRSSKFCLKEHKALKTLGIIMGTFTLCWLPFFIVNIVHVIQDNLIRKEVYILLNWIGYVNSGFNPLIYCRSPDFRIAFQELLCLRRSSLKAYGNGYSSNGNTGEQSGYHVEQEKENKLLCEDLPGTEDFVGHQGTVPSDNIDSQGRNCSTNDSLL
Tox21 Assay Protocol Summary: CHO-ADRB2 cells were dispensed at 1,000/well in 4uL assay medium into white/solid 1536-well plates (Greiner Bio-One North America Inc., Monroe, NC) using a Multidrop Combi dispenser (ThermoFisher Scientific, Waltham, MA). The assay plates were incubated at 37C and 5% CO2 for an overnight (18-20hr). Then positive control and test compounds dissolved in DMSO were transferred to the assay plates at 23nL using a Pintool station (Wako, San Diego, CA). Following the compound and positive control transfer, 1uL agonist-stimulation mix containing 1nM Isoproterenol HCl, 100uM IBMX and 25uM Ro-20-1724 was added to each well of the assay plates using BioRAPTR Flying Reagent Dispenser (FRD, Beckman Coulter, Brea, CA). The assay plates were incubated at room temperature for 0.5hr. Then 2.5ul each d2-labled cAMP and anti-cAMP-cryptate solutions were added separately to each well of the assay plates using an FRD and the assay plates were incubated at room temperature for 1hr. The fluorescence signal was measured at two different wavelengths (665nm and 615nm) using an Envision plate reader (Perkin Elmer, Shelton, CT). Data were expressed as the ratio of 665 nm/615 nm.
With `CC(C)OC(=O)Nc1cccc(Cl)c1`, the Potency entry was “inactive”.

In the case of `CCOC(=O)C(c1c(O)c2ccccc2oc1=O)c1c(O)c2ccccc2oc1=O`, the “activity change, negative = inhibition” value is 3.42% [at 42.5 µM] (inactive).

As to `CCN(CC)C1CCCCC1`, the “activity change, negative = inhibition” value is -5.29% (inactive). As for `O=c1ccc(=O)[nH][nH]1`, the Potency result is “inactive”.

`CCc1cccc(CC)c1N(COC)C(=O)CCl`: the Potency result was “inactive”. The same measure, in the same setting: to `CCCCCCCCCc1ccc(O)cc1` belongs “inactive”. As for `c1ccc(N=Nc2ccccc2)cc1`, the Potency entry is “inactive”.

Regarding `C/C=C/CC#N`, the “activity change, negative = inhibition” value was 1.22% (inactive). As to `ClCCBr`, the Potency entry is “inactive”. The same measure, in the same setting: to `O=S(=O)(c1ccc(Cl)cc1)c1cc(Cl)c(Cl)cc1Cl` belongs “inactive”. Still for that read-out and setting: to `CCCCN(CC)C(=O)SCCC` belongs “inactive”. On to `Cc1cccc(C#N)c1`, for which the “activity change, negative = inhibition” value was 0.65% (inactive).

Regarding `O=[N+]([O-])c1cc(Cl)c(Cl)c(Cl)c1`, the “activity change, negative = inhibition” value was 0.155% (inactive). Take `O=C(Nc1ccc(Br)cc1)c1cc(Br)cc(Br)c1O`: the Potency result is “inactive”. The same measure, in the same setting: to `CCOC(=O)c1ccccc1C(=O)OCC` belongs “inactive”; to `CCCCCCCCCCCCn1cc[n+](C)c1`, “inactive”. The same measure, in the same setting: to `C=CCN(CC=C)C(=O)C(Cl)Cl` belongs “inactive”. Take `O=C(Cl)OCCOCCOC(=O)Cl`: the “activity change, negative = inhibition” value is -2.81% (inactive). As to `N#CC1(N=NC2(C#N)CCCCC2)CCCCC1`, the “activity change, negative = inhibition” value was -6.95% (inactive). The same measure, in the same setting: to `Cl/C=C/CCl` belongs -8.33% (inactive). Consider `C=CC1(C)OC(=O)N(c2cc(Cl)cc(Cl)c2)C1=O` (stereo not given), for which the Potency result is “inactive”. On the same count and under the same terms, to `OCCN(CCO)CCO` belongs “inactive”. For `CCNc1nc(NC(C)(C)C)nc(SC)n1`, the “activity change, negative = inhibition” value was -14.5% (inactive). Consider `c1ccc2c(c1)oc1ccccc12`, for which the Potency entry was “inactive”. For `CC(=O)C(C)(C)C`, the “activity change, negative = inhibition” value was -4.94% (inactive).

With `O=P(Oc1ccccc1)(Oc1ccccc1)Oc1ccccc1`, the Potency result was “inactive”. With `Clc1ccc(COC(Cn2ccnc2)c2ccc(Cl)cc2Cl)cc1` (stereo not given), the “activity change, negative = inhibition” value is -9.5% [at 42.5 µM] (inactive). Same read-out and setting: to `COC(=O)C(Br)CBr` (stereo not given) belongs -0.803% (inactive). On the same count and under the same terms, to `Cc1ccc2cc(C)ccc2c1` belongs 5.61% (inactive). Regarding `CC1OC(C)OC(C)O1` (stereo not given), the Potency result was “inactive”.

Turning to `N#CCc1ccccc1`, the “activity change, negative = inhibition” value was 0.578% (inactive). Same read-out and setting: to `NC(=O)c1cc([N+](=O)[O-])cc([N+](=O)[O-])c1` belongs 10.5% [at 42.5 µM] (inactive). Regarding `CN(C)C(=S)SSC(=S)N(C)C`, the Potency entry is “inactive”. Regarding `NCc1cccnc1`, the Potency entry was “inactive”. The same measure, in the same setting: to `Nc1ccccc1` belongs “inactive”. For the compound `CCCCCBr`, the “activity change, negative = inhibition” value is 1.11% (inactive). Still for that read-out and setting: to `CN=C=O` belongs 1.94% (inactive). With `CNCC(O)c1ccc(O)cc1` (stereo not given), the Potency entry was “inactive”. Regarding `ClCCN1CCCC1`, the “activity change, negative = inhibition” value was -0.572% [at 42.5 µM] (inactive). As to `Cc1ccc(CCl)cc1`, the “activity change, negative = inhibition” value is -2.28% (inactive).

The values above are taken from PubChem BioAssay (Tox21).
